One test relates to CDK8. As to conditions: concentration: 1 μM, replicates: in singlicate; n = 1.
Another test concerns CDK9. As to conditions: concentration: 1 μM, replicates: in singlicate; n = 1.
The test system of the next test is CDKL1. As to conditions: concentration: 1 μM, replicates: in singlicate; n = 1.
The test system of a further test is CDKL2. The conditions noted are these: concentration: 1 μM, replicates: in singlicate; n = 1.
The next test deals with CDKL3. As to conditions: concentration: 1 μM, replicates: in singlicate; n = 1.
The test system of a further test is CDKL5. The conditions noted are these: concentration: 1 μM, replicates: in singlicate; n = 1.
Another test relates to CHEK1. The conditions noted are these: concentration: 1 μM, replicates: in singlicate; n = 1.
Another test has as its system CHEK2. As to conditions: concentration: 1 μM, replicates: in singlicate; n = 1.
For a further test, the system named is CIT. The conditions noted are these: n = 1.
Another test deals with CLK1. The conditions noted are these: concentration: 1 μM, replicates: in singlicate; n = 1.
For the next test, the system named is CLK2. As to conditions: concentration: 1 μM, replicates: in singlicate; n = 1.
A further test has as its system CLK3. The conditions noted are these: concentration: 1 μM, replicates: in singlicate; n = 1.
The test system of a further test is CLK4. As to conditions: concentration: 1 μM, replicates: in singlicate; n = 1.
The subject of the next test is CSF1R-autoinhibited. The conditions noted are these: concentration: 1 μM, replicates: in singlicate; n = 1.
Another test deals with CSF1R. As to conditions: concentration: 1 μM, replicates: in singlicate; n = 1.
For a further test, the system named is CSK. The conditions noted are these: concentration: 1 μM, replicates: in singlicate; n = 1.
In the next test the test system is CSNK1A1L. As to conditions: concentration: 1 μM, replicates: in singlicate; n = 1.
For a further test, the system named is CSNK1A1. As to conditions: concentration: 1 μM, replicates: in singlicate; n = 1.
For the next test, the system named is CSNK1D. The conditions noted are these: concentration: 1 μM, replicates: in singlicate; n = 1.
Another test concerns CSNK1E. As to conditions: concentration: 1 μM, replicates: in singlicate; n = 1.
Where [1] appears, read: concentration: 1 μM, replicates: in singlicate.

Read-outs that look alike come from different tables or passages of the source.
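Note: KINOMEscan kinase panel screen.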

`CCn1c(-c2nonc2N)nc2c(C#CC(C)(C)O)ncc(OCCCCN)c21.O=C(O)C(F)(F)F.O=C(O)C(F)(F)F` [GSK507274]: the “%Inh” value with CDK8 is given as 0%; in the test with CDK9, 0%; in the test on CDKL1, 0%; with CDKL2 it was 53%; in the test with CDKL3, 0%; in the test with CDKL5, 10%. Besides, the “%Inh” value with CHEK1 is given as 2%; in the test with CHEK2 it was 0%; in the test on CIT (1 µM), 100%; in the test with CLK1 it was 21%; with CLK2 it was 69%; in the test on CLK3 it was 11%. For the same compound, the “%Inh” value was 43% with CLK4; 0% in the test with CSF1R-autoinhibited; 21% in the test with CSF1R; 0% in the test on CSK; 18% with CSNK1A1L; 19% in the test on CSNK1A1. Also, the “%Inh” value in the test on CSNK1D was determined as 29%; with CSNK1E, 38%.

Take `O=C(O)C(F)(F)F.O=C(O)C(F)(F)F.O=c1[nH]ccc2nc(N[C@@H]3CCCNC3)nc(Nc3ccc(S(=O)(=O)N4CCOCC4)cc3)c12` [GSK2177277]: the “%Inh” value worked out at 0% in the test with CDK8; 17% in the test with CDK9; 64% with CDKL1; 45% in the test with CDKL2; 0% in the test on CDKL3; 42% in the test on CDKL5. Also, the “%Inh” value in the test with CHEK1 was found to be 100%; in the test on CHEK2 it was 74%; in the test with CIT (setting [1]) it was 76%; in the test on CLK1 it was 76%; in the test on CLK2, 98.9%; in the test on CLK3, 41%. Further, the “%Inh” value is listed as 79% in the test with CLK4; 83% in the test on CSF1R-autoinhibited; 99.9% with CSF1R; 51% with CSK; 99.7% in the test on CSNK1A1L; 99.9% in the test with CSNK1A1. For the same compound, the “%Inh” value stood at 98.7% with CSNK1D and 99.9% with CSNK1E.

Regarding `Cl.NC(=O)c1cccc(Nc2nccc(Nc3ccc(Oc4c(Cl)cccc4Cl)c(Cl)c3)n2)c1` [GW659009], the “%Inh” value in the test with CDK8 is on record as 18%; in the test with CDK9 it was 0%; in the test on CDKL1 it was 0%; in the test on CDKL2, 15%; with CDKL3, 0%; in the test with CDKL5 it was 0%. Moreover, the “%Inh” value in the test on CHEK1 was found to be 1%; with CHEK2, 0%; in the test on CIT (setting [1]), 9%; in the test with CLK1, 46%; with CLK2, 0%; in the test on CLK3 it was 0%. Further, the “%Inh” value amounted to 34% in the test on CLK4; 0% in the test with CSF1R-autoinhibited; 10% with CSF1R; 0% with CSK; 0% in the test with CSNK1A1L; 13% in the test on CSNK1A1. The “%Inh” value in the test with CSNK1D and in the test on CSNK1E was 0% in each case.

On to `Cl.Cl.NCC(C(=O)Nc1cc(Br)c(-c2ccnc3[nH]ccc23)s1)c1ccccc1` (stereo not drawn) [GSK1269851], for which the “%Inh” value is on record as 0% in the test with CDK8; 3% in the test with CDK9; 20% with CDKL1; 51% in the test with CDKL2; 0% with CDKL3; 0% in the test on CDKL5. Also, the “%Inh” value with CHEK1 is recorded as 0%; in the test with CHEK2, 0%; with CIT (setting [1]) it was 99%; in the test with CLK1, 63%; in the test with CLK2 it was 100%; in the test on CLK3, 39%. Moreover, the “%Inh” value in the test on CLK4 is listed as 61%; in the test with CSF1R-autoinhibited it was 0%; with CSF1R, 28%; in the test on CSK, 0%; in the test on CSNK1A1L, 19%; in the test on CSNK1A1, 0%. Further, the “%Inh” value came out at 35% in the test on CSNK1D and 28% in the test with CSNK1E.

`Cn1cc(-c2ccc3c(c2)CCN3C(=O)Cc2cccc(Cl)c2)c2c(N)ncnc21` [GSK2606590]: the “%Inh” value in the test on CDK8 was found to be 100%; in the test on CDK9, 0%; in the test with CDKL1, 0%; with CDKL2, 42%; in the test on CDKL3 it was 0%; in the test with CDKL5, 4%. In addition, the “%Inh” value in the test on CHEK1 came to 3%; in the test with CHEK2, 0%; in the test on CIT (setting [1]), 26%; in the test with CLK1, 30%; in the test on CLK2, 0%; in the test with CLK3, 13%. Besides, the “%Inh” value in the test with CLK4 stood at 14%; with CSF1R-autoinhibited, 5%; with CSF1R, 97.6%; in the test with CSK it was 6%; in the test on CSNK1A1L, 13%; in the test with CSNK1A1, 20%. The “%Inh” value with CSNK1D is recorded as 16%; in the test with CSNK1E it was 63%.

For the compound `COc1ccc(-c2coc3ccc(-c4nnc(SCc5ccc(OC)c(C(F)(F)F)c5)o4)cc23)cc1`, the “%Inh” value with CDK8 came to 20%; in the test with CDK9, 1%; in the test on CDKL1 it was 11%; in the test with CDKL2 it was 0%; in the test with CDKL3, 0%; in the test on CDKL5, 1%. In addition, the “%Inh” value in the test with CHEK1 stood at 0%; with CHEK2, 18%; in the test with CIT (setting [1]) it was 0%; with CLK1, 26%; in the test with CLK2, 1%; in the test on CLK3, 0%. The “%Inh” value in the test with CLK4 turned out to be 18%; in the test with CSF1R-autoinhibited, 7%; with CSF1R, 0%; in the test with CSK, 16%; in the test with CSNK1A1L, 0%; in the test on CSNK1A1 it was 0%. In addition, the “%Inh” value in the test on CSNK1D and in the test on CSNK1E was 0% throughout.

For the compound `CC(C)c1nc(-c2cccc(NS(=O)(=O)c3c(F)cccc3F)c2F)c(-c2ccnc(Nc3ccc(N4CCOCC4)nc3)n2)s1` [GSK2008607], the “%Inh” value in the test on CDK8 is 14%; with CDK9, 93%; in the test on CDKL1, 54%; in the test on CDKL2 it was 99.3%; in the test with CDKL3, 4%; in the test with CDKL5, 90.2%. The “%Inh” value with CHEK1 is given as 0%; in the test on CHEK2 it was 60%; in the test on CIT (setting [1]), 95.1%; with CLK1, 0%; with CLK2, 0%; with CLK3 it was 0%. In addition, the “%Inh” value in the test with CLK4 stood at 0%; with CSF1R-autoinhibited, 0%; in the test with CSF1R, 86%; in the test on CSK it was 98%; with CSNK1A1L, 0%; in the test on CSNK1A1, 0%. Moreover, the “%Inh” value in the test with CSNK1D was 0%; in the test with CSNK1E it was 4%.

As for `COc1ccc(Nc2nccc(N3CCC(NC(=O)Nc4cccc(OC)c4)C3)n2)cc1` (stereo not drawn) [GSK1379742], the “%Inh” value in the test on CDK8 was determined as 72%; in the test on CDK9, 0%; in the test on CDKL1 it was 0%; in the test on CDKL2 it was 49%; in the test on CDKL3, 0%; in the test with CDKL5 it was 0%. Further, the “%Inh” value in the test on CHEK1 is 0%; in the test on CHEK2, 0%; in the test on CIT (setting [1]), 14%; in the test with CLK1, 26%; in the test with CLK2, 0%; in the test with CLK3, 39%. The “%Inh” value in the test with CLK4 stood at 9%; in the test with CSF1R-autoinhibited, 0%; in the test with CSF1R it was 0%; in the test with CSK it was 0%; with CSNK1A1L, 19%; in the test with CSNK1A1, 0%. Moreover, the “%Inh” value worked out at 1% in the test with CSNK1D and 34% with CSNK1E.

For the compound `Cl.c1ccc(-c2ccc3c(Nc4ccc5[nH]ncc5c4)ccnc3c2)nc1` [GW440137], the “%Inh” value was 26% with CDK8; 11% in the test with CDK9; 7% with CDKL1; 40% in the test with CDKL2; 0% with CDKL3; 0% in the test with CDKL5. Moreover, the “%Inh” value with CHEK1 is listed as 0%; with CHEK2, 14%; in the test on CIT (setting [1]), 11%; in the test on CLK1, 48%; in the test with CLK2, 67%; with CLK3 it was 12%. The “%Inh” value in the test on CLK4 is reported as 21%; in the test on CSF1R-autoinhibited, 0%; in the test with CSF1R, 27%; in the test on CSK, 0%; in the test on CSNK1A1L, 0%; in the test with CSNK1A1 it was 0%. For the same compound, the “%Inh” value stood at 27% with CSNK1D and 41% in the test with CSNK1E.
